Measurements from PubChem BioAssay (NCATS).
Calls of active or inactive are those of the source. Calls come from the whole dose curve; as a rule, active = well fitted curve in the direction sought with a large enough effect; inconclusive = small, poorly fitted or top-dose-only effect, or effect the other way, or another doubt; inactive = no such curve, though single readings can be large or run the other way.

Test: qHTS for Inhibitors of Cell Surface uPA Generation: Validation Assay (AID 493164);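 note: RAW 264.7 macrophage cells exposed to compound for 18 h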
Conditions: mouse cells, plasminogen activation; series mostly up to 38.3 µM
Source text: NIH Chemical Genomics Center [NCGC]
NIH Molecular Libraries Probe Centers Network [MLPCN]
Assay Submitter (PI): Thomas Bugge
The overall objective of this project is to perform a quantitative high throughput screen (qHTS) to identify novel compounds that inhibit the generation of cell surface urokinase activity. The urokinase plasminogen activator (uPA) is one of the two primary endogenous systems that mediate plasminogen activation into plasmin. Members of this system, including uPA and its receptor (uPAR), are overexpressed in several malignant tumors. This system plays a major role in adhesion, migration, invasion and metastasis of cancer cells. Small molecule inhibitors of the uPA system will serve as probes to understand the molecular mechanisms of the uPA cascade and better understanding the microenvironmental circumstances that facilitate the activation of plasminogen by uPA, and finally may provide novel candidate agents for anticancer drug therapy.
[…] […] Upon inhibition of the uPA activation cascade, the subsequent cell surface uPA activity-dependent translocation of LF into the cytoplasm is inhibited. ATP-Lite is used to measure intracellular ATP concentrations, which remain increased if LF entry into the cytoplasm is inhibited. This validation assay was performed using a small set of validation compounds.
uPA assay protocol summary:
RAW 264.7 cells were maintained in DMEM medium (Invitrogen, Carlsbad, CA) at 37C under a humidified atmosphere containing 5% CO2 and 95% air. The medium contained 10% FBS, 1 mM sodium pyruvate and 50 U/ml penicillin/streptamycin (Invitrogen, Carlsbad, CA). All compounds were screened as 7-point titration from 2.45 nM to 38.3 uM final concentration. The assay was performed in 1536-well format plate as follows:
1.Dispensing RAW 264.7 cells into 1536-well, white walled tissue culture plates at a density of 4000 cells/well (4 uL).
2.Incubation at 37 C in a 5% CO2 incubator overnight.
3.Serially diluting compounds (1:5 serial dilution; 0.0024 uM to […] final concentration) in 23 nl DMSO.
5.Incubating the compound and reagent-treated plates for 18 hours at 37 C in a 5% CO2 incubator.
6.Adding ATP-Lite (3 ul).
7.Reading plates by ViewLux with an exposure length of 5 seconds.

**Q.** Which outcome does the source give for `O=C(O)C1CN(CCCP(=O)(O)O)CCN1` (stereo not given) here?
**A.** inactive

**Q.** With `CC(C)(C)c1ccc(/C=C/C(=O)Nc2ccc3c(c2)OCCO3)cc1` as the molecule, how does the outcome read?
**A.** inactive

**Q.** For `Cc1cc(Cn2cnc3c2C[C@@H](C(=O)O)N(C(=O)C(c2ccccc2)c2ccccc2)C3)ccc1N`, which outcome is on record?
**A.** inactive

**Q.** Which outcome does the source give for `Nc1nc2c(cnn2CCc2ccccc2)c2nc(-c3ccco3)nn12` here?
**A.** inactive

**Q.** Which outcome does the source give for `CCCCC[C@H](CC(=O)NO)C(=O)N[C@H](C(=O)N1CCC[C@H]1CO)C(C)C` here?
**A.** inactive

**Q.** For `O=C(c1ccc2c(c1)OCCO2)N1CCCCC1`, which outcome is on record?
**A.** inactive

**Q.** With `O=C(O)/C=C/c1cnc[nH]1` as the molecule, how does the outcome read?
**A.** inactive

**Q.** Which outcome does the source give for `O=C(O)c1cc(=O)cc(C(=O)O)[nH]1` here?
**A.** inactive

**Q.** Which outcome does the source give for `CC(C)NC[C@H](O)COc1ccc(CC(N)=O)cc1` here?
**A.** inactive

**Q.** With `O=C1Cc2c([nH]c3ccc(Br)cc23)-c2ccccc2N1` as the molecule, how does the outcome read?
**A.** inactive

**Q.** With `CCCCCCCC/C=C\CCCCCCCC(=O)NCCc1ccc(O)c(O)c1` as the molecule, how does the outcome read?
**A.** inactive

**Q.** For `Cn1c(=O)c2c(nc(/C=C/c3cccc(Cl)c3)n2C)n(C)c1=O`, which outcome is on record?
**A.** inactive

**Q.** For `CCN(c1nc(N)c(C(=O)N=C(N)N)nc1Cl)C(C)C`, which outcome is on record?
**A.** inactive

**Q.** Which outcome does the source give for `c1ccc2c(c1)CC(N1CCN(c3cccc4c3OCCO4)CC1)C2` here?
**A.** inactive

**Q.** Which outcome does the source give for `c1ccc2nc(C3=NCCN3)ccc2c1` here?
**A.** inactive

**Q.** Which outcome does the source give for `COc1cc(/C=C(\C#N)C(=O)c2ccc(O)c(O)c2)cc(I)c1O` here?
**A.** inactive

**Q.** With `N#Cc1cc([N+](=O)[O-])c2sc(C(N)=O)[n+]([O-])c2c1` as the molecule, how does the outcome read?
**A.** inactive

**Q.** With `c1ccc(C(NCCNC(c2ccccc2)c2ccccc2)c2ccccc2)cc1` as the molecule, how does the outcome read?
**A.** inactive

**Q.** For `CCCCCCCCCCCCCCSCC(=O)O`, which outcome is on record?
**A.** inactive

**Q.** Which outcome does the source give for `NC(=O)CC[C@H](N)C(=O)O` here?
**A.** inactive

**Q.** With `Clc1nccc2c1ccc1ccccc12` as the molecule, how does the outcome read?
**A.** inactive

**Q.** Which outcome does the source give for `NCCS(=O)O` here?
**A.** inactive

**Q.** Which outcome does the source give for `Nc1ncnc2c1c(-c1ccc(Oc3ccccc3)cc1)cn2C1CCCC1` here?
**A.** inactive

**Q.** Which outcome does the source give for `CN(C)CCC(c1ccc(Br)cc1)c1ccccn1` (stereo not given) here?
**A.** inactive

**Q.** For `CC(=O)NCCc1c[nH]c2ccc(O)cc12`, which outcome is on record?
**A.** inactive

**Q.** For `c1ccc(CN2CCC3(CCCc4ccccc43)CC2)cc1`, which outcome is on record?
**A.** inactive

**Q.** With `OC[C@H]1O[C@@H](n2cnc3cncnc32)[C@H](O)[C@@H]1O` as the molecule, how does the outcome read?
**A.** inactive

**Q.** Which outcome does the source give for `C=C1C(=O)O[C@@H]2[C@H]3O[C@]3(C)CCC=C(C)CC[C@@H]12` here?
**A.** inactive

**Q.** For `NC(N)=NC(N)=Nc1ccccc1`, which outcome is on record?
**A.** inactive

**Q.** For `C=CCNc1ncnc2ccc(Br)cc12`, which outcome is on record?
**A.** inactive

**Q.** Which outcome does the source give for `CCn1c(=O)[nH]c2cc(Cl)c(Cl)cc21` here?
**A.** inactive

**Q.** With `Cn1ccnc1` as the molecule, how does the outcome read?
**A.** inactive

**Q.** For `COc1ccccc1N1CCN(CCCCN2C(=O)c3ccccc3C2=O)CC1`, which outcome is on record?
**A.** inactive

**Q.** With `NCCC1CCCC(CCN)N1` (stereo not given) as the molecule, how does the outcome read?
**A.** inactive

**Q.** With `NCCCNCCCCNCCCN` as the molecule, how does the outcome read?
**A.** inactive

**Q.** Which outcome does the source give for `Cn1c(=O)c2[nH]c(-c3ccc(S(=O)(=O)O)cc3)nc2n(C)c1=O` here?
**A.** inactive

**Q.** Which outcome does the source give for `COc1ccc2c(c1)CCC1C2CC[C@@]2(C)C1CC[C@@H]2NCCCCCCN1C(=O)C=CC1=O` (stereo not given in full) here?
**A.** inactive

**Q.** Which outcome does the source give for `O=c1cc(-c2ccccc2)[nH]c2nc(Cl)ccc12` here?
**A.** inactive

**Q.** For `Nc1ccc(-c2ccc3ccccc3n2)cc1`, which outcome is on record?
**A.** inactive

**Q.** Which outcome does the source give for `NC(=O)c1ccccc1` here?
**A.** inactive
